AMA1-RON2 inh: inhibitors of Plasmodium falciparum AMA1-RON2 interaction. AID 720542. AlphaScreen AMA1-biotinylated RON2 peptide binding. 360,000 tested, 0.2% active. Potency, µM (titrated, usually from 58.2 µM), hits mostly inhibitors; also: nearly all actives have a fitted effect of over 45% in size
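AMA1 (3D7) with his tag at 25 nM final met compounds first, then biotinylated RON2 peptide at 25 nM; detection used donor plus acceptor beads, 10 µg/mL apiece, read by AlphaScreen after 30 min at room temperature.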
HCV inh: blocks hepatitis C virus; Huh7.5.1 HCVcc-Cre infection, luciferase reporter, 44 h; Potency, µM (highest dose often 41.8 µM), most hits filed as inhibitors; 340,000 tested, 3.4% active; AID 651820
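1,000 cells/well; 4 h culture; + compound; + HCVcc-Cre (~0.5 moi); 44 h; luciferase substrate, RT 15 min; read 15 sec.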
SARS PLpro yeast: inhibitors of SARS-CoV papain-like protease in yeast. S. cerevisiae expressing SARS-CoV PLpro, growth rescue. Potency, µM (top dose mostly 32.9 µM), most hits filed as activators. 330,000 tested, 0.19% active. AID 485353; calls by dose curve; also: nearly all actives have a fitted effect of over 55% in size
NS1 inh: influenza NS1 inhibition; Potency, µM (doses to about 46.1 µM); 270,000 tested, 0.4% active; calls by dose curve; also: actives are rising curves; nearly all actives have a fitted effect of over 50% in size
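S. cerevisiae expressing influenza A NS1, grown in glucose, washed, then diluted 1:100 into pH 6.0 -URA galactose medium with 23 nl compound. Growth recovery read as OD600; NS1-free strain serves as control.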
Pf growth 48h: P. falciparum growth inhibition at 48 hours (one generation) | 310,000 tested, 5.9% active | Potency, µM (series often up to 28.7 µM), most hits filed as inhibitors | P. falciparum luciferase growth in erythrocytes, 48 h
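Here the parasites carry a stable luciferase gene and grow inside erythrocytes in Albumax-based RPMI medium with compound for one erythrocytic cycle. Activity is scored as loss of luminescent signal.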
Pf growth 96h: P. falciparum growth inhibition at 96 hour, primary screen for plastid delayed-death inhibitors. P. falciparum luciferase reporter growth, 96 h. Potency, µM (highest dose often 28.7 µM), most hits filed as inhibitors. 320,000 tested, 6.9% active
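Infected RBCs, 2% Hct / 0.05% parasitemia final; luciferase-reporter P. falciparum; cpd 96 h, 37 C, 5% CO2; luciferase detection reagent; luminescence.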
Each line names hits and unclear results; the compound was inactive in the other large screens. This is a sample that favours compounds with a hit; in the whole collection about 12% have one here. Unless noted, calls follow the shape of the dose curve; as a rule, active = well fitted curve in the direction sought with a large enough effect; inconclusive = small, poorly fitted or top-dose-only effect, or another doubt; inactive = no such curve, though single readings can be large; an effect the other way counts as inactive or inconclusive.

O=c1oc2cc(Oc3c([N+](=O)[O-])cc(C(F)(F)F)cc3[N+](=O)[O-])ccc2c2c1CCCC2	HCV inh 3.16µM, Pf growth 96h inconclusive
CCN(CCn1cccn1)C(=O)CCc1nnc(C2(c3ccc(Cl)cc3)CCC2)o1	none
Cc1cccc(-n2c(C)nc3c(cnn3-c3ccc(F)cc3)c2=O)c1	HCV inh 6.31µM, Pf growth 48h inconclusive, Pf growth 96h 9.28µM
O=C(O)CCc1ccc(-c2ccc(Cl)cc2)n1NC(=O)c1ccc(O)cc1	none
Cn1c(SCC(=O)Nc2nccs2)nnc1-c1ccc(S(=O)(=O)N2CCCC2)cc1	Pf growth 96h 6.6µM (no result: Pf growth 48h)
NC(=O)c1nsc(C(=O)N(c2ccccc2F)C(C(=O)NCc2ccc(F)cc2)c2ccc(O)cc2)c1N (configuration not stated)	HCV inh 3.55µM, Pf growth 48h inconclusive
COc1ccc(C2CC(c3ccc4ccccc4c3)=NN2C(=O)CN2C(=O)CCC2=O)cc1 (configuration not stated)	Pf growth 48h 9.3µM, Pf growth 96h inconclusive (no result: NS1 inh)
CCOC(=O)CCc1c(C)nc(-n2[nH]c(C)c(CCO)c2=O)[nH]c1=O	Pf growth 48h inconclusive, Pf growth 96h inconclusive (no result: NS1 inh)
CCOC(=O)[C@H]1[C@H]2COc3ccc(OC)cc3[C@@H]2N2C(=O)c3cc(C)ccc3NC(=O)[C@@]12C	Pf growth 48h inconclusive, Pf growth 96h inconclusive (no result: NS1 inh)
COc1ccc(NS(=O)(=O)c2cc(NC(=O)CCNC(C)=O)ccc2N2CCOCC2)cc1	none (no result: NS1 inh)
CC(C)Cn1c(N)c(C(=O)COC(=O)COc2cccc(C(F)(F)F)c2)c(=O)n(C)c1=O	none
CC(NC(=O)COC(=O)CNS(=O)(=O)/C=C/c1ccccc1)c1ccccc1 (configuration not stated)	none (no result: NS1 inh)
CC(c1ccccc1)C(Cc1nc2ccccc2[nH]1)c1nc2ccccc2[nH]1 (configuration not stated)	Pf growth 48h 7.38µM (no result: AMA1-RON2 inh, HCV inh, NS1 inh)
CCN(CC)S(=O)(=O)c1ccc2[nH]cc(C(=O)NCCCN3CCCCC3)c(=O)c2c1	Pf growth 48h inconclusive, Pf growth 96h inconclusive
COc1cc(/C=C(\C#N)c2nc(-c3cc4ccccc4oc3=O)cs2)ccc1O	HCV inh inconclusive, Pf growth 96h inconclusive
CC1NC(=O)NC1CCCCCC(=O)Nc1ccc(F)c(Cl)c1 (configuration not stated)	AMA1-RON2 inh inconclusive, Pf growth 48h inconclusive, Pf growth 96h inconclusive (no result: NS1 inh)
CCN(C(=O)COC(=O)c1cccc(S(=O)(=O)NCc2ccccc2)c1)c1ccccc1	HCV inh inconclusive (no result: NS1 inh)
O=C(CC1C=Cc2ccccc2N1C(=O)c1ccccc1)c1ccccc1 (configuration not stated)	HCV inh 10µM, Pf growth 48h inconclusive, Pf growth 96h 0.586µM
O=C(CCSc1ccc(F)cc1)NNC(=O)c1ccccc1Cl	none (no result: NS1 inh)
COc1cc(C2CC(=O)c3c([nH]c(C(=O)OCCOC(C)C)c3C)C2)cc(OC)c1OC (configuration not stated)	HCV inh inconclusive, Pf growth 48h 7.4µM, Pf growth 96h inconclusive
Cc1onc(-c2ccccc2Cl)c1C(=O)Nc1ccc(-c2nnc3n2CCCCC3)cc1	Pf growth 48h 9.3µM (no result: Pf growth 96h)
O=C(OCCN1C(=O)c2cccc3c(N4CCOCC4)ccc(c23)C1=O)c1cccc(Cl)c1	HCV inh 11µM, NS1 inh inconclusive, Pf growth 48h inconclusive, Pf growth 96h inconclusive
O=C(c1ccccc1Cl)N1CCC(n2cccc2)CC1	none
COC(=O)[C@H](c1ccccc1Cl)N1CCc2sccc2C1	Pf growth 48h 11.7µM, Pf growth 96h 8.28µM
COc1cc2ccccc2cc1C(=O)Nc1ccccc1Cl	HCV inh inconclusive, Pf growth 48h inconclusive
CCOC(=O)c1c(C)nc(C)c(C(=O)OCC)c1-c1cccnc1	Pf growth 96h inconclusive
COCc1cc(C)n(CC(=O)Nc2ccc3c(c2)OCO3)c(=O)c1C#N	none
COc1ccc(S(=O)(=O)NCCN2CCNC2=O)cc1OC	none
CCN(CC)C(=O)COc1cc(C)cc2oc(=O)cc(-c3ccccc3)c12	HCV inh inconclusive, Pf growth 48h inconclusive
CCOc1ccc(N(CC(=O)Nc2ccc(C)c(F)c2)C2=NC3CS(=O)(=O)CC3S2)cc1 (configuration not stated)	Pf growth 48h inconclusive, Pf growth 96h inconclusive
COc1ccc(OC)c(/C=N/NC(=O)c2cc3c(OC)cccc3[nH]2)c1	HCV inh inconclusive
Cc1cc2nc(CCN(Cc3cccnc3)C(=S)Nc3ccccc3)[nH]c2cc1C	HCV inh inconclusive, Pf growth 48h 11.7µM, Pf growth 96h 7.38µM
O=C(Cn1c(=O)n(Cc2ccco2)c(=O)c2c3c(sc21)CCCCC3)c1ccccc1	NS1 inh inconclusive (no result: HCV inh)
O=C(Cc1ccc(NS(=O)(=O)c2ccc(F)cc2)cc1)NCc1cccnc1	none
Cc1ccc(Nc2nnc(SCC(=O)NCCN3C(=O)CSC3=O)s2)cc1C	Pf growth 96h inconclusive (no result: SARS PLpro yeast)
CC1=C(C(=O)Nc2ccccc2)C(c2ccncc2)C(C#N)=C(SCC(=O)NC(C)C)N1 (configuration not stated)	Pf growth 48h 10µM
Oc1ccc(C[C@H]2CNCCN2CCCCC2CCCCC2)cc1	HCV inh inconclusive, Pf growth 48h 8.28µM, Pf growth 96h inconclusive (no result: NS1 inh)
O=c1[nH]ncc2c3ccccc3n(Cc3ccc(F)cc3)c12	Pf growth 48h 3.29µM
COc1ccc([C@]23Cc4cc(OC)c(OC)cc4C(O2)C2=C(CC4(CCCCC4)OC2=O)O3)cc1	Pf growth 48h inconclusive, Pf growth 96h inconclusive (no result: AMA1-RON2 inh, HCV inh)
CCOC(=O)C1CCN(C(=O)CN(c2ccc(OC)cc2)S(=O)(=O)c2c(C)nn(C)c2C)CC1	Pf growth 96h 7.38µM (no result: Pf growth 48h)
COc1ccccc1NC(=O)CN1CCN(C2c3ccccc3-c3ccccc32)CC1	SARS PLpro yeast inconclusive, Pf growth 48h 13µM
CC(C)c1nc(SCC(=O)NCC2CCCO2)c2c(=O)n(C)c(=O)n(C)c2n1 (configuration not stated)	SARS PLpro yeast inconclusive, Pf growth 48h inconclusive, Pf growth 96h inconclusive
CCOc1ccccc1OCC(=O)Nc1cccc(S(=O)(=O)N2CCCCCC2)c1	HCV inh inconclusive, Pf growth 48h inconclusive, Pf growth 96h 13µM (no result: NS1 inh)
O=C(NC1CCCCC1)C(=S)N1CCCC1	none
CC(=O)c1c(C)n(-c2cccc(Cl)c2)c2ccc(O)cc12	Pf growth 96h 2.62µM
CCOc1cc(C2C(C(=O)O)c3cc(OCC)c(OCC)cc3C(=O)N2C)ccc1O (configuration not stated)	Pf growth 96h 11.7µM
O=C(Cn1cc(S(=O)(=O)N2CCN(c3ccccc3F)CC2)c2ccccc2c1=O)NCCCN1CCCCCC1	HCV inh 22.4µM, Pf growth 48h inconclusive (no result: NS1 inh)
COCCNC(=O)c1cn(C)c2ccc(S(=O)(=O)N3CCCCC3)cc2c1=O	Pf growth 96h inconclusive
CCOc1ccc(S(=O)(=O)n2cc(-c3ccc(F)cc3)c(N)n2)cc1	HCV inh inconclusive, Pf growth 96h 9.3µM (no result: Pf growth 48h)
O=C(NC(=S)NNC(=O)c1cnccn1)c1ccc(Cl)cc1	HCV inh inconclusive, Pf growth 48h 4.15µM, Pf growth 96h inconclusive
CC1CCN(S(=O)(=O)c2ccc(C(=O)Nc3sccc3C(N)=O)cc2)CC1	HCV inh inconclusive, Pf growth 48h inconclusive, Pf growth 96h 8.28µM
CNc1cnc(-c2cccc(C(=O)N3CCOCC3)c2)cn1	none (no result: HCV inh, SARS PLpro yeast, NS1 inh, Pf growth 48h, Pf growth 96h)
COc1cc(/C=N/NC(=O)C(=O)/C=C2\NC(C)(C)Cc3ccccc32)ccc1O	HCV inh inconclusive, Pf growth 48h inconclusive, Pf growth 96h inconclusive
